# Assay results: PubChem BioAssay (NCATS)
# Records with an inconclusive call do not appear. The source made the active and inactive calls. Unless noted, calls follow the shape of the dose curve; as a rule, active = well fitted curve in the direction sought with a large enough effect; inconclusive = small, poorly fitted or top-dose-only effect, or another doubt; inactive = no such curve, though single readings can be large; an effect the other way counts as inactive or inconclusive.
# Assays:
# [1] = Quantitative High-Throughput drug screen in 47 multiple myeloma cell lines against the NCATS MIPE library collection: RPMI8226_ATCC cell viability assay (AID 1919871); also: nearly all actives have a fitted effect of over 30% in size; also: potency is read from the fitted curve at half-maximal effect
# How it was run: (§1)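 ATP-based luminescence (CellTiter-Glo, 5 min RT incubation) quantified surviving cells following two days' treatment with MIPE 4.0 agents at 37 °C, 5% CO2.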
# [2] = Quantitative High-Throughput drug screen in 47 multiple myeloma cell lines against the NCATS MIPE library collection: OPM2_DSMZ cell viability assay (AID 1919872); also: nearly all actives have a fitted effect of over 30% in size; also: potency is read from the fitted curve at half-maximal effect
# How it was run: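 CellTiter-Glo luminescence (ATP) after 48 h compound exposure, 37C/5% CO2; 500 cells/well; MIPE 4.0 approved/investigational drugs pinned in; DMSO = 100%, media only = 0% viability.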
# [3] = Quantitative High-Throughput drug screen in 47 multiple myeloma cell lines against the NCATS MIPE library collection: KMS11_JCRBsus cell viability assay (AID 1919873); also: nearly all actives have a fitted effect of over 50% in size; also: potency is read from the fitted curve at half-maximal effect
# How it was run: as §1
# [4] = Quantitative High-Throughput drug screen in 47 multiple myeloma cell lines against the NCATS MIPE library collection: KMS28BM_JCRB cell viability assay (AID 1919874); also: nearly all actives have a fitted effect of over 35% in size; also: potency is read from the fitted curve at half-maximal effect
# How it was run: as §1
# [5] = qHTS drug screen for cell cycle checkpoint inhibitors in PARPi-resistant BRCA-mutant ovarian cancer cell lines. (AID 1963452; calls by dose curve; also: potency is read from the fitted curve at half-maximal effect); conditions: PEO1/OlaR viability, CellTiter-Glo luminescence, 96 h; for Z-AUC: stronger effect = lower value
# How it was run: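 PEO1, PEO4 and PEO1/OlaR ovarian cancer cells, 600 per well, exposed 96 h at 37C to a dilution series. Viability read by CellTiter-Glo luminescence, normalized to DMSO and empty wells; activity summarized as Z-AUC.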
# [6] = qHTS for identification of novel therapeutic agents for treatment of microphthalmiaassociated transcription factor (MiT) renal cell carcinoma (RCC) (AID 1963991; calls by dose curve; also: potency is read from the fitted curve at half-maximal effect); conditions: CellTiter-Glo, 48 h; for z-score: stronger effect = lower value; for Potency: active = Z-AUC below -0.8 in all three lines
# How it was run: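 Three TFE3-fusion RCC lines (UOK109, UOK124, UOK145), 500 cells/well in complete medium, were treated with MIPE 4.0 compounds for 48 hours at 37 C. Viability was by CellTiter-Glo luminescence, normalized to DMSO (100%) and empty wells (0%); curves fitted over 11 concentrations.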
# [7] = qHTS profiling for inhibitors of Plasmodium falciparum proliferation (AID 504749);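 also: 0% = DMSO vehicle and full inhibition = artemisinin control; nearly all actives have a fitted effect of over 60% in size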; conditions: P. falciparum in erythrocytes, SYBR Green DNA, 72 h, at 12.8 µM (top of the series)
# How it was run: (§2)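 In a 72 h erythrocytic culture (37 C, humidified, 5% CO2) at 2.5% hematocrit and 0.3% starting parasitemia, compounds were tested; SYBR Green I in detergent lysis buffer stained parasite DNA overnight.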
# 7G8 = test: as above; conditions: P. falciparum in erythrocytes, SYBR Green DNA, 72 h; series mostly up to 28.7 µM
# How it was run: as §2
# AA1029 = test: as above; conditions: P. falciparum in erythrocytes, SYBR Green DNA, 72 h; series mostly up to 28.7 µM
# How it was run: as §2
# [8] = measured here: PEO1 parental Z-AUC
# [9] = TFE3-RCC UOK109 viability, measured here: UOK109 Z-AUC
# [10] = TFE3-RCC viability, measured here: UOK124 Z-AUC
# [11] = TFE3-RCC viability, measured here: UOK145 Z-AUC
compound,measurement,setting,value
O=C1C(Cl)=C(NCCN2CCOCC2)C(=O)c2ncccc21,Potency,[1],9.35 µM (active)
same,Potency,[2],7.43 µM (active)
same,Potency,[3],1.87 µM (active)
same,Potency,[4],3.32 µM (active)
same,Z-AUC,[5],-1.13 (inactive)
same,Z-AUC,[5]; [8],-1.16
same,Z-AUC,[5]; measured here: PEO4 Z-AUC,-1.1
NC(=O)NN=Cc1ccc([N+](=O)[O-])o1,Potency,[1],inactive
same,Potency,[2],inactive
same,Potency,[3],inactive
same,Potency,[4],inactive
Cc1[nH]c(C=C2C(=O)Nc3ccc(S(=O)(=O)Cc4c(Cl)cccc4Cl)cc32)c(C)c1C(=O)N1CCC[C@H]1CN1CCCC1,Potency,[1],20.9 µM (active)
same,Potency,[2],26.4 µM (active)
same,Potency,[3],11.8 µM (active)
same,Potency,[4],20.9 µM (active)
O=C(O)c1ccc(-c2c[nH]c3ncc(-c4ccccc4)cc23)cc1C1CCCC1,Potency,[1],inactive
same,Potency,[2],inactive
same,Potency,[3],inactive
same,Potency,[4],inactive
same,Z-AUC,[5],0.296 (inactive)
same,Z-AUC,[5]; [8],-0.104
same,Z-AUC,[5]; measured here: PEO4 Z-AUC,0.0769
same,z-score,[6]; [9],1.28
same,z-score,[6]; [10],0.56
same,z-score,[6]; [11],0.0409
COC(=O)C1=CO[C@@H](O)[C@@H]2C(CO)=CC[C@@H]12,Potency,[1],20.9 µM (active)
CCn1cc(C(=O)O)c(=O)c2ccc(C)nc21,Potency,[1],inactive
same,Potency,[2],inactive
CO[C@H]1C(=O)[C@]2(C)[C@@H](OC)C[C@H]3OC[C@@]3(OC(C)=O)[C@H]2[C@H](OC(=O)c2ccccc2)[C@]2(O)C[C@H](OC(=O)[C@H](O)[C@@H](NC(=O)OC(C)(C)C)c3ccccc3)C(C)=C1C2(C)C,Potency,[1],inactive
same,Potency,[2],inactive
same,Potency,[3],inactive
same,Potency,[4],inactive
same,Potency,[5],0.0078 µM (active)
same,Z-AUC,[5]; [8],-2.35
same,Z-AUC,[5]; measured here: PEO4 Z-AUC,-2.45
Clc1ccc(C(c2ccc(Cl)cc2)n2cc[n+](CC(OCc3ccc(Cl)cc3Cl)c3ccc(Cl)cc3Cl)c2)cc1 (centres undefined),Potency,[1],20.9 µM (active)
same,Potency,[2],18.7 µM (active)
same,Potency,[3],9.35 µM (active)
same,Potency,[4],11.8 µM (active)
same,Z-AUC,[5],0.167 (inactive)
same,Z-AUC,[5]; [8],-0.468
same,Z-AUC,[5]; measured here: PEO4 Z-AUC,-0.455
CC[C@@H]1C=C(C)C[C@H](C)C[C@H](OC)[C@H]2O[C@@](O)(C(=O)C(=O)N3CCCC[C@@H]3C(=O)O[C@H](C(C)=C[C@@H]3CC[C@H](Cl)[C@H](OC)C3)[C@H](C)[C@@H](O)CC1=O)[C@H](C)C[C@H]2OC,Potency,[1],18.7 µM (active)
same,Potency,[2],inactive
Cc1nnc(C(C)C)n1C1C[C@H]2CC[C@@H](C1)N2CC[C@H](NC(=O)C1CCC(F)(F)CC1)c1ccccc1 (some centres undefined),Potency,[1],inactive
same,Potency,[2],inactive
same,Potency,[3],inactive
same,Potency,[4],inactive
CC(C)OC(=O)CCCC=CC[C@@H]1[C@H](C=C[C@@H](O)COc2cccc(C(F)(F)F)c2)[C@H](O)C[C@@H]1O,Potency,[1],10.5 µM (active)
same,Potency,[2],23.5 µM (active)
same,Potency,[3],16.6 µM (active)
same,Potency,[4],18.7 µM (active)
COc1ccc(-c2oc3c(CC=C(C)C)c(OC4O[C@H](CO)[C@@H](O)[C@H](O)[C@@H]4O)cc(O)c3c(=O)c2OC2O[C@@H](C)[C@H](O)[C@@H](O)[C@@H]2O)cc1 (some centres undefined),Potency,[1],20.9 µM (active)
same,Potency,[2],23.5 µM (active)
same,Potency,[3],23.5 µM (active)
same,Potency,[4],16.6 µM (active)
C[C@H]1[C@H](NC(=O)C(=NOC(C)(C)C(=O)O)c2csc(N)n2)C(=O)N1S(=O)(=O)O,Potency,[1],inactive
same,Potency,[2],inactive
same,Potency,[3],inactive
same,Potency,[4],inactive
same,z-score,[6]; [9],1.25
same,z-score,[6]; [10],0.648
same,z-score,[6]; [11],1.65
Clc1ccc(-c2nc3sccn3c2C=NOCc2ccc(Cl)c(Cl)c2)cc1,Potency,[1],inactive
same,Potency,[2],inactive
same,Potency,[3],inactive
same,Potency,[4],inactive
same,z-score,[6]; [9],0.77
same,z-score,[6]; [10],0.598
same,z-score,[6]; [11],0.227
NC(=O)c1cccc(-c2cc(Nc3ccc(OC(F)(F)F)cc3)ncn2)c1,Potency,[1],inactive
same,Potency,[2],16.6 µM (active)
same,Potency,[3],29.6 µM (active)
same,Z-AUC,[5],1.26 (inactive)
same,Z-AUC,[5]; [8],0.548
same,Z-AUC,[5]; measured here: PEO4 Z-AUC,0.648
O=C1c2ccccc2-[n+]2ccc3c([nH]c4ccccc43)c21,Potency,[1],2.96 µM (active)
same,Potency,[2],2.64 µM (active)
same,Potency,[3],1.05 µM (active)
same,Potency,[4],1.32 µM (active)
same,Z-AUC,[5],-1.18 (inactive)
same,Z-AUC,[5]; [8],-1.75
same,Z-AUC,[5]; measured here: PEO4 Z-AUC,-2.31
same,Potency,[6]; TFE3-RCC UOK109 viability,1.66 µM (active)
same,z-score,[6]; [9],-1.69
same,z-score,[6]; [10],-2.04
same,z-score,[6]; [11],-1.7
O=C(Nc1ccccc1-c1cn2c(CN3CCNCC3)csc2n1)c1cnc2ccccc2n1,Potency,[1],20.9 µM (active)
same,Potency,[2],23.5 µM (active)
same,Potency,[3],8.33 µM (active)
same,Z-AUC,[5],0.244 (inactive)
same,Z-AUC,[5]; [8],0.118
same,Z-AUC,[5]; measured here: PEO4 Z-AUC,-0.298
COc1ccc(Cc2nccc3cc(OC)c(OC)cc23)cc1OC,Potency,[1],inactive
same,Potency,[2],11.8 µM (active)
same,Potency,[3],18.7 µM (active)
same,Potency,[4],20.9 µM (active)
same,Z-AUC,[5],-1.7 (inactive)
same,Z-AUC,[5]; [8],-1.2
same,Z-AUC,[5]; measured here: PEO4 Z-AUC,0.243
same,"activity, negative = inhibition",[7]; parasite line A,0.631% (inactive)
same,"activity, negative = inhibition",[7]; parasite line B,6.88% (inactive)
same,Potency,7G8,inactive
same,outcome,AA1029,inactive
CC(=Cc1ccccc1)C=C1SC(=S)N(CC(=O)O)C1=O,Potency,[1],inactive
same,Potency,[2],inactive
same,Potency,[3],inactive
same,Potency,[4],inactive
same,z-score,[6]; [9],1.2
same,z-score,[6]; [10],1.04
same,z-score,[6]; [11],0.683
COc1cc2nc(-c3ccc(N4CCN(C)CC4)cc3)nc(NCCN3CCOCC3)c2cc1OC,Potency,[1],0.0833 µM (active)
same,Potency,[2],3.32 µM (active)
same,Potency,[3],0.0935 µM (active)
same,Potency,[4],0.105 µM (active)
same,Z-AUC,[5],-0.0476 (inactive)
same,Z-AUC,[5]; [8],-0.00961
same,Z-AUC,[5]; measured here: PEO4 Z-AUC,-0.573
same,Potency,[6]; TFE3-RCC UOK109 viability,1.18 µM (active)
same,z-score,[6]; [9],-1.15
same,z-score,[6]; [10],-1.85
same,z-score,[6]; [11],-1.4
OC[C@H]1O[C@@H](Oc2cc(O)cc(C=Cc3ccc(O)cc3)c2)[C@H](O)[C@@H](O)[C@H]1O,Potency,[1],inactive
same,Potency,[2],inactive
same,Potency,[3],inactive
same,Potency,[4],inactive
same,z-score,[6]; [9],0.664
same,z-score,[6]; [10],0.547
same,z-score,[6]; [11],1.48
